# The campaign covered roughly 110,000 compounds. About 1,400 (1.3%) were called active.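 The calls were made as follows: active = Z score or B-score, a plate-position-corrected score, falls beyond the plate's 99.7% confidence bounds, in either direction; inactive = both scores lie inside the 99.7% bounds.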 This excerpt belongs to a sample that is enriched for actives.
# Target: Sodium-dependent dopamine transporter (Homo sapiens) (UniProt Q01959)
# Assay: changed hDAT dopamine uptake under cocaine IC80, either direction, primary screen, cocaine antagonist project, cell-based, LLC-PK1 hDAT, [14C]-dopamine uptake, MLSMR (AID 449768);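 also: scored against the spread of the other compound wells on the same plate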
# Conditions: LLC-PK1 hDAT cells, [14C]-dopamine uptake with cocaine IC80; at 10 µM; actives deviate in either direction
# Chain of Sodium-dependent dopamine transporter (Homo sapiens) (Q01959 whole entry, looked up): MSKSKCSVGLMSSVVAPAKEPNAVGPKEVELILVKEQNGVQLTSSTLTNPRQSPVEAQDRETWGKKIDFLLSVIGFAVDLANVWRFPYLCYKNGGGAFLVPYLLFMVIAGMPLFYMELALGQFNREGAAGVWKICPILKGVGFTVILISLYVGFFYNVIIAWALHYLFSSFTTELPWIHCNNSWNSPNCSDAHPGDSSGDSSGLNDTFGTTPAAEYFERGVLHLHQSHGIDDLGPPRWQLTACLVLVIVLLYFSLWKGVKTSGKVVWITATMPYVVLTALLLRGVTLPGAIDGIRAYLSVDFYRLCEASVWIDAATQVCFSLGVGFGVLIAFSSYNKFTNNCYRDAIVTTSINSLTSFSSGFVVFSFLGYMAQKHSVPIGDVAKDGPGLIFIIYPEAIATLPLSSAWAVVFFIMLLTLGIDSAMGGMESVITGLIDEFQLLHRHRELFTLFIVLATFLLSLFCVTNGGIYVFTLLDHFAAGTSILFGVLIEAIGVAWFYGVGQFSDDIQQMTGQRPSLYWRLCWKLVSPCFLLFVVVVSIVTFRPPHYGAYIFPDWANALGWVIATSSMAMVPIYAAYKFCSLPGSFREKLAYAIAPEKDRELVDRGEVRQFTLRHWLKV
row,Compound,B-score
1,COc1ccc(CNC(=O)C2(CC3CC(c4ccccc4)=NO3)CCN(C(=O)c3cccc(O)c3)CC2)cc1 (stereo not given),0.0185 (inactive)
2,CC1(OC(=O)CCc2ccccc2)C(=O)C=C2C=C(c3ccc(C#N)cc3)N(CCc3ccccn3)C=C2C1=O (stereo not given),-1.62 (inactive)
3,O=C1N[C@@H](Cc2ccccc2)C(=O)N2[C@@H]3N(S(=O)(=O)c4ccc(F)cc4)c4ccccc4[C@]3(Br)C[C@@H]12,1.04 (inactive)
4,O=C(Nc1ccccc1[N+](=O)[O-])C1C(c2ccccc2)=C1c1ccccc1,-0.499 (inactive)
5,CCOC(=O)c1sc(=S)n2c1[nH]c(=O)c1ccc(C(=O)OC)cc12,0.185 (inactive)
6,Cc1cc(N2CCN(S(=O)(=O)c3ccc(C)c(C)c3)CC2)c2ccccc2n1,3.23 (active)
7,NC(=O)C1=C[C@@H](c2csc3ccccc23)C[C@@H](OCc2ccc(CO)cc2)O1,0.21 (inactive)
8,COC(=O)COc1cccc2c(=O)n(CC(=O)NCCc3ccc(OC)c(OC)c3)ccc12,-1.43 (inactive)
9,CCOc1ccc(-c2nnn(CC(=O)N3CCN(c4ccc(OC)cc4)CC3)n2)cc1OCC,-0.869 (inactive)
10,CC(C)(C)CN1C(=O)C(=O)NC[C@H]1Cc1cccc2ccccc12,1.91 (inactive)
11,COc1cccc(N2C(=O)C3CCCN3C2c2ccc(F)cc2)c1 (stereo not given),-0.103 (inactive)
12,CC(C)n1cnc2c(Nc3cccc(Cl)c3)nc(N(CCO)CCCO)nc21,0.4 (inactive)
13,OCC[C@H]1C[C@H](O)[C@@H](O)[C@]2(CCCCO2)O1,-1.31 (inactive)
14,CCO[C@@H]1OC(C(=O)NCc2nc3ccccc3[nH]2)=C[C@H](C2CCCCC2)[C@H]1CCCO,0.35 (inactive)
15,NC(=O)CC[C@@H]1NC(=O)[C@H](CO)NC(=O)c2cc([N+](=O)[O-])cc(I)c2NCC[C@@H](C(N)=O)NC1=O,-0.848 (inactive)
16,Cc1ccc(OCC(=O)Nc2ccc(-c3nnc(-c4ccco4)o3)cc2)cc1,-0.0188 (inactive)
17,CC(=O)N[C@H]1[C@H]([C@H](O)[C@H](O)CO)OC(C(=O)O)=C[C@@H]1O,0.169 (inactive)
18,CC1(C)OC(=O)N2CCc3ccccc3C21C (stereo not given),-8.52 (active)
19,CNC(=O)CN1C(=O)c2ccccc2S1(=O)=O,-0.143 (inactive)
20,CCOC(=O)c1ccccc1NC(=O)c1c(N)n(C)c(=O)[nH]c1=O,-0.18 (inactive)
21,CC(C)(C)n1nc(Cc2cccc3ccccc23)c(C#N)c1N,-0.00603 (inactive)
22,O=C(NCc1ccccc1)C1=C[C@@H](c2ccccc2)C[C@@H](OCCCCO)O1,0.736 (inactive)
23,CCCCN1C(=S)NC[C@@H]1C(C)CC (stereo not given in full),-0.761 (inactive)
24,Cc1cc(C)cc(N(C(C)C(=O)Nc2c(C)n(C)n(-c3ccccc3)c2=O)S(C)(=O)=O)c1 (stereo not given),-0.551 (inactive)
25,COC(=O)C1=C[C@@H](C(=O)OC)[C@@H]2C3=C(C(=O)[C@]2(C)NC(=O)c2ccccc2)[C@H](C)n2c(=O)n(C)c(=O)n2[C@@H]3C1,-0.415 (inactive)
26,CCOc1cc(C(=O)N2CCc3cc(OC)c(OC)cc3C2)ccc1OC(F)F,0.798 (inactive)
27,NC(=O)CC[C@@H]1NC(=O)[C@@H]2CCCN2C(=O)c2cc([N+](=O)[O-])cc(F)c2NCCC[C@@H](C(N)=O)NC1=O,-0.0519 (inactive)
28,Cc1ccc(Cc2c(C)nc3nc(SCC(=O)NCCN4CCOCC4)nn3c2C)cc1,2.86 (active)

row,Compound,B-score
1,Cc1nc(SCC(=O)N2CC(=O)Nc3ccccc32)c2c(C)c(C)sc2n1,2.75 (active)
2,CC1=C(N2CCN(c3ncccn3)CC2)CCC1=O,0.343 (inactive)
3,COc1ccccc1C1C2=C(COC2=O)Nc2cc3c(cc21)OCO3 (stereo not given),-2.97 (active)
4,C/C=C(/C)C(=O)O[C@@H]1c2cc3c(c4c2[C@@]2(CO4)C(=O)C(OC)=C(OC)C=C2C[C@@H](C)[C@H]1C)OCO3,-0.0544 (inactive)
5,C#CCNC(=O)[C@H](Cc1ccc(C(=O)c2ccccc2)cc1)NC(=O)OC(C)(C)C,-0.105 (inactive)
6,COC(=O)CCCCCN1C(=O)NC(c2ccc(-c3ccccc3)cc2)C(C(=O)OCc2ccccc2)=C1C (stereo not given),-5.33 (active)
7,Cc1ccc2nc(NC(=O)C3CCN(S(=O)(=O)c4ccc5c(c4)oc(=O)n5C)CC3)sc2c1,-0.00508 (inactive)
8,CC(=O)Oc1ccccc1C(=O)Nc1ncc([N+](=O)[O-])s1,-5.94 (active)
9,COc1ccc(CN2[C@@H](CC(=O)O)c3cc(F)ccc3S2(=O)=O)cc1,1.13 (inactive)
10,COc1ccc(OCCCC(=O)Nc2nnc(C3CCCO3)s2)cc1 (stereo not given),-0.0765 (inactive)
11,Cc1ncn(C23CC4CC(CC(O)(C4)C2)C3)n1,-8.14 (active)
12,Cc1ccc(-c2cc(=O)c3ccc(F)cc3[nH]2)cc1,0.343 (inactive)
13,COC(C[C@@H]1O[C@@H]1C(=O)[C@@H](C)OCc1ccccc1)OC,-1.68 (inactive)
14,CC(=O)Oc1ccc(C(=O)Nc2nccs2)cc1,-1.53 (inactive)
15,CCSc1nc2c(c(=O)[nH]1)C(c1cccnc1)C(C(=O)OC(C)C)=C(C)N2 (stereo not given),2.12 (active)
16,C#CCOCCOCCOCCNc1nc(N2CCN(C(=O)[C@H](CCC(=O)O)n3cc(C(N)CO)nn3)CC2)nc(N2CCN(C(=O)[C@H](CCCCN)n3cc(C(N)CC(C)C)nn3)CC2)n1 (stereo not given in full),-0.496 (inactive)
17,O=C(O)C1=C[C@H](c2cccs2)C[C@H](OCCCCO)O1,-0.012 (inactive)
18,COC(=O)C(NC(=O)c1ccc(OC)cc1)(Nc1ncc(S(=O)(=O)c2ccc([N+](=O)[O-])cc2)s1)C(F)(F)F (stereo not given),1.29 (inactive)
19,CC[C@@H](C)[C@@H](C(=O)N1CCN(C(=O)OC(C)(C)C)CC1)n1cc(CCC(=O)O)nn1,-0.83 (inactive)
20,CNC(=O)c1[nH]cnc1C(=O)N[C@@H](CC(C)C)C(=O)OC(C)(C)C,0.0376 (inactive)
21,C[C@@H](C(=O)N1CCNCC1)n1cc(CCC(=O)O)nn1,-0.0383 (inactive)
22,COC(C[C@@H]1O[C@@H]1C(=O)[C@H](C)OCc1ccccc1)OC,-1.33 (inactive)
23,CCOC(=O)CNC(=O)CSc1nnc(-c2cccc(OC)c2)n1CC,0.102 (inactive)
24,COc1ccccc1NC(=O)CSc1nnc(-c2ccoc2C)n1CCc1ccccc1,2.44 (active)
25,Cc1nc(C(=O)Nc2ccc(Cl)cc2)sc1C1(C)CC(c2ccccc2)=NO1 (stereo not given),0.677 (inactive)
26,CCO[C@H]1OC(C(=O)Nc2ccccc2)=C[C@@H](C2CC2)[C@@H]1CCCO,-0.987 (inactive)
27,COC(C/C=C/C(=O)[C@@H](C)OCc1ccccc1)OC,0.0548 (inactive)

# Reference: PubChem BioAssay AID449768 (Vanderbilt High Throughput Screening Facility, 2010)
